# Source: PubChem
# Most compounds without a hit are left out; they make up all but 28% or so of the library.
# Pyk2 oligo antag: blocks oligomerization of human Pyk2 in cells. Q14289. Q293 cells, Pyk2 FERM NanoBiT luminescence; stronger effect = lower value. z-score (the deposit names both 25 µM and 10 µM). 99,000 compounds, 0.83% hits. AID 1347419;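 active = Z-score of -3 or lower, scaled per plate to the spread of control and sample wells; inactive = z-score above -3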;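 note: negative z-score means lost luminescence so less FERM oligomerization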
# CYP2C9 inh: inhibitors of human CYP2C9 | 96,000 compounds, 20% hits | AID 777 | P11712 | CYP2C9 Supersomes, luciferin-H conversion, luminescence | inhibition, % at 5 µM;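 active = blocking of liver enzyme CYP2C9 beyond about 50% at 5 µM, limit read from the data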
# CYP2C9 activ: CYP2C9 (human) activation. P11712. recombinant CYP2C9, luciferin-H conversion, luminescence; stronger effect = higher value; factor 1 = untreated enzyme, 0 = blocked. activation factor at 5 µM. 96,000 compounds, 1.4% hits;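 active = activation factor of 2 or more for CYP2C9 at a 5 µM dose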;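 note: 0 = sulfaphenazole-blocked wells and 1 = vehicle-only wells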
# CYP2C19 inh: blocks human cytochrome P450 2C19. P33261. CYP2C19 Supersomes, luciferin-H EGE luminescence, 30 min. inhibition, % at 5 µM. 96,000 compounds, 21% hits;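 active = CYP2C19 inhibition above a set limit at 5 µM in the primary screen, cut at about 50% in these data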;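 note: plate controls were negative control wells for no effect and 2.5 mM tranylcypromine positive control for full effect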
# CYP2C19 activ: cytochrome P450 2C19 (human) activation. P33261. recombinant CYP2C19, luciferin-H EGE luminescence; stronger effect = higher value; 0 = fully inhibited enzyme, 1 = untreated enzyme. activation factor at 5 µM. 96,000 tested, under 10 active;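 active = activation factor of at least 2 at 5 µM in the primary screen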;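 note: 0 = wells with 2.5 mM tranylcypromine and 1 = vehicle-only wells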
# Numbers without * were called inactive; x = not tested or not shown.
SMILES,Pyk2 oligo antag,CYP2C9 inh,CYP2C9 activ,CYP2C19 inh,CYP2C19 activ
CC(C)Cn1c(N)c(C(=O)CSc2ccc3c(c2)OCCO3)c(=O)n(C)c1=O,-1.53,0.6,1,23.6,0.8
COc1ccc(S(=O)(=O)Nc2nc(C(F)(F)F)cs2)cc1,-1.31,98.0*,0,35.3,0.6
CCCOc1ccccc1C1CC(=O)NC(C)=C1C(=O)OCC(C)C (stereo not drawn),-2.13,-6.1,1.1,56.3*,0.4
CC(C)(C)c1ccc(NC(=S)NCc2cccs2)cc1,-0.94,-29.0,1.3,36.2,0.6
CC1(c2ccccc2)NC(=O)N(CC(=O)Nc2ccc3c(c2)OCO3)C1=O (stereo not drawn),0.32,87.1*,0.1,32.7,0.7
CN1C(=C2C(=O)OC(C)(C)OC2=O)Sc2ccccc21,1.36,-11.4,1.1,17.2,0.8
Cc1ccc(-c2nnn(CC(=O)N(CC(=O)NC3CCCC3)c3cnc4ccccc4c3)n2)o1,0.16,76.6*,0.2,44.4,0.6
Cc1ccc(S(=O)(=O)NCC(c2ccccc2)N2CCN(CCC#N)CC2)cc1 (stereo not drawn),0.75,2.4,1,75.9*,0.2
CCCNS(=O)(=O)c1ccc(CCC(=O)N2CCN(c3ccc(OC)cc3)CC2)cc1,1.68,87.2*,0.1,80.5*,0.2
Cc1n[nH]c(C)c1S(=O)(=O)N(CC(=O)N1CCc2ccccc21)c1ccc(C(C)C)cc1,x,58.4*,0.4,18.9,0.8
O=C(NCc1ccncc1)C1CCN(S(=O)(=O)Cc2ccccc2)CC1,0.23,91.7*,0.1,44.4,0.6
O=C(Nc1cccnc1)c1ccc(COc2ccccc2Br)o1,-0.26,60.1*,0.4,88.7*,0.1
CCOC(=O)Cc1csc(NC(=O)c2c(O)c3ccccc3n(C)c2=O)n1,x,-22.4,1.2,-3.9,1
O=C(CN1C(=O)c2ccccc2C1=O)NCc1ccccn1,-0.14,-2.7,1,-6.2,1.1
CCCC1C(c2ccc(OC)cc2)C(C#N)(C#N)C2(C#N)CC1(N)NC2=O (stereo not drawn),0.51,45.0,0.6,-6.5,1.1
CCN(Cc1cc2cc(OC)ccc2[nH]c1=O)C(=O)Cc1ccc(OC)cc1,2.27,19.1,0.8,42.7,0.6
COc1ccccc1N1CCN(CC(=O)Nc2ccc(C)c(F)c2)CC1,1.59,14.6,0.9,15.5,0.8
CC(C)NC(=O)CSc1nnc(-c2ccc(S(=O)(=O)N3CCCC3)cc2)n1CC1CCCO1 (stereo not drawn),0.26,3.7,1,-0.5,1
Cc1ccc(CCN2C(=O)CCC2(C)C(=O)NCc2cccnc2)cc1 (stereo not drawn),0.23,17.9,0.8,10.9,0.9
COC(=O)c1ccc(=O)n(Cc2ccc3c(c2)OCO3)c1,0.19,40.0,0.6,98.1*,0
CC(=O)c1ccc(N2CCN(C(=O)CCCn3c(=S)[nH]c4cc5c(cc4c3=O)OCO5)CC2)cc1,-0.36,47.9,0.5,5.1,0.9
Cc1ccc(NC(=O)/C(=C\c2cccc([N+](=O)[O-])c2)NC(=O)c2cccs2)cc1,-1.45,14.9,0.9,6.4,0.9
CCOC(=O)Cc1csc(NC(=O)c2csc3c2CCCC3)n1,-0.45,74.8*,0.3,64.9*,0.4
Nn1c(SCC(=O)N2CCOCC2)nnc1-c1ccccc1Cl,-0.34,0.5,1,-5.1,1.1
COc1cccc(C2CC(=O)Nc3cc(OC)c(OC)c(OC)c32)c1OC (stereo not drawn),0.42,47.1,0.5,63.0*,0.4
SMILES,Pyk2 oligo antag,CYP2C9 inh,CYP2C9 activ,CYP2C19 inh,CYP2C19 activ
CC(=O)Nc1cc(S(=O)(=O)Nc2ccccc2)c(C)cc1C,-0.99,-7.8,1.1,20.7,0.8
Cc1nc(-c2c(-c3ccc(O)cc3O)noc2C(F)(F)F)cs1,-2.89,-14.5,1.1,70.6*,0.3
COC(=O)C1=C(C)N=C2SC(C#N)=C(N)N2C1c1cc(OC)c(OC)c(OC)c1 (stereo not drawn),-0.69,93.2*,0.1,86.8*,0.1
O=P(OC1CCCCC1)(OC1CCCCC1)C(O)c1ccccc1 (stereo not drawn),0.34,55.4*,0.4,64.6*,0.4
COc1cccc(C(c2nnnn2Cc2ccccc2)N2CCN(C(=O)c3ccco3)CC2)c1OC (stereo not drawn),-0.55,42.7,0.6,36.8,0.6
COc1ccc(CSc2nnnn2C)cc1F,-0.31,-3.4,1,72.4*,0.3
CSc1nc(N)nc(SCC(=O)c2ccc(C)cc2)c1C#N,-2.3,53.9*,0.5,-2.9,1
Cn1nnnc1SCCNCc1cccc2ccccc12,0.91,15.4,0.8,85.6*,0.1
COc1ccccc1-c1c(C)nn2c(N3CCN(Cc4ccccc4)CC3)cc(C)nc12,x,52.0*,0.5,56.6*,0.4
CC(=O)C1=C(O)C(=O)N(CCCn2ccnc2)C1c1ccc(C)cc1 (stereo not drawn),0.65,46.6,0.5,59.7*,0.4
O=C(CCC(=O)c1ccc(F)cc1)OC1CCOC1=O (stereo not drawn),0.16,-15.6,1.2,78.3*,0.2
CC1=C(C(=O)OC(C)C)C(C)C(C(=O)OC(C)C)=C(C)N1,-2.86,92.3*,0.1,100.4*,0
Cn1c(=O)c2c3c(sc2n2c(SCc4ccc5c(c4)OCO5)nnc12)COC(C)(C)C3,x,19.3,0.8,-3.7,1
COC(=O)c1c(NS(=O)(=O)c2ccc(C)cc2)sc2c1CCC(C)C2 (stereo not drawn),-1.21,x,x,x,x
COC(=O)c1ccc(CSc2nnc(Nc3ccc(OC)cc3)s2)o1,-0.84,6.5,0.9,-6.4,1.1
O=C(NCC1COc2ccccc2O1)C1CCN(S(=O)(=O)c2cccc3nsnc23)CC1 (stereo not drawn),0.44,-66.1,1.7,58.9*,0.4
CCN(C(=O)c1cnc(N2CCN(c3ncccn3)CC2)c2ccccc12)c1cccc(Cl)c1,-3.3*,84.8*,0.2,97.2*,0
O=C(Oc1cccc2cccnc12)c1ccco1,0.82,x,x,x,x
COc1cccc(OCCCOc2ccccc2C(C)C)c1,-0.53,5.6,0.9,-3.0,1
COC(=O)c1ccc(NC(=O)C2CCCN(S(=O)(=O)c3cnc[nH]3)C2)cc1 (stereo not drawn),x,86.4*,0.1,78.8*,0.2
O=C(CSc1nc2[nH]ncc2c(=O)n1-c1ccccc1Br)NCc1ccco1,0.36,25.4,0.7,25.8,0.7
COc1ccc(Cl)cc1NC(=O)CS(=O)(=O)c1cccc2nsnc12,-1.32,-76.7,1.8,4.7,1
COc1ccc(NC(=O)C2CCCN(S(=O)(=O)c3cccnc3)C2)c(OC)c1 (stereo not drawn),x,15.2,0.8,59.4*,0.4
O=S(=O)(c1cccs1)N1CCCc2cccc(O)c21,-0.54,-194.2,2.9*,65.9*,0.3
CC(=O)c1cccc(NC(=O)COc2ccc(S(=O)(=O)N3CCCCC3)cc2)c1,0.05,67.4*,0.3,66.6*,0.3
CCN(CC)S(=O)(=O)c1cccc(-c2nnc(SCC(=O)NC3CCCCCC3)n2N)c1,-0.48,59.8*,0.4,57.3*,0.4
O=C(c1ccc(F)cc1)C(CN1CCOCC1)c1ccccc1 (stereo not drawn),-1.23,12.4,0.9,59.2*,0.4
COC(=O)C1CCN(C(=O)COC(=O)Cc2c[nH]c3ccccc23)CC1,0.67,-31.0,1.3,-2.2,1
